# Bioassay records: PubChem, several laboratories
# Most compounds without a hit are left out; they make up all but 1.8% or so of the library.
# sdo1 growth = sdo1-depleted yeast growth rescue; S. cerevisiae sdo1-depleted JHY4D growth rescue, OD600 30 h; active compounds read high; pdr5 snq2 efflux-pump mutant strain; z-score at 10 µM; hit rate 0.21% among 140,000; AID 817;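 active = z-score above 3 at both the 24 hr and the 30 hr optical density reads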;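 note: z-score against mean and SD of all compound wells on the same plate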
# Measles CPE = protection of cells from measles virus; Measles virus-infected cells, CPE protection, absorbance; protection (pct of control), % at 4 µM; hit rate 1.5% among 140,000; AID 841; in the data active = protection mostly above about 24%, no sharp cut-off; inactive = mostly below about 26%
# Phagocytosis inh = inhibitors of macrophage phagocytosis; J774A.1 macrophage IgG-bead phagocytosis, imaging; hit rate 0.07% among 110,000; inhibition, % at 5 µM;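 active = inhibition above the mean of the plate negative controls plus 5 SD, cut at about 13% in these data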;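 note: phagocytic index as fraction of beads internalized from green versus red external bead signal; plate controls were DMSO negative control for no effect and cytochalasin-D positive control for full effect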
# An asterisk follows results filed as active; . = no result given.
SMILES,sdo1 growth,Measles CPE,Phagocytosis inh
CCCN(CCC)S(=O)(=O)c1ccc(C(=O)Nc2nc(-c3ccccc3)c(C(=O)OCC)s2)cc1,-0.02,50.2*,1.2
N#Cc1ccc(-c2cccnc2)nc1SCC(=O)Nc1sc2c(c1C#N)CCC2,-0.57,3.7,-0.5
Cc1c(C#N)c(N=CN(C)C)c(C(=O)c2ccc(Br)cc2)n1-c1ccc(Cl)cc1,-2.29,17.3,0.3
COc1ccc(/C=C2/SC(=O)N(CCNC(=O)C3CCCN3C(=O)c3cccs3)C2=O)cc1 (configuration not stated),0.37,42.0*,2.9
CC(=O)N/C(=C\c1ccccc1)C(=O)OCC(=O)N(C)C1CCCCC1,1.17,16.8,-8.6
CCCNC(=O)c1cccc(C(F)(F)F)c1,0.22,26.5*,0.0
CCCc1ccc(-c2cc(NC(=O)CSc3nnc(N)s3)n(-c3ccccc3)n2)cc1,-0.06,5.2,-9.8
COc1ccc([N+](=O)[O-])cc1NC(=O)CSCc1ccccc1,0.06,15.0,-8.3
CCOC(=O)C(C)n1nc(/C=C/c2ccccc2)ccc1=O (configuration not stated),-0.07,88.5*,.
COc1cc(CN2CCN(c3ccccc3C)CC2)cc([N+](=O)[O-])c1O,0.28,10.2,-1.3
Cn1c(=O)c2c(ncn2CC(=O)NCc2cccnc2)n(C)c1=O,-0.1,39.1*,3.6
CSc1nccc(-c2cc(Cl)sc2Cl)n1,-1.16,19.5*,-0.4
CCSc1nnc(Cc2cc(=O)[nH]c(=O)[nH]2)n1-c1cc(C)ccc1C,1.81,4.4,0.8
CC(Cc1ccccc1)N/C=C1/CC(=O)NC1=O (configuration not stated),0.68,16.8,-0.2
COc1ccc(OC)c(-c2nc3cc4ccccc4cc3nc2-c2ccccc2)c1,-0.32,11.1,-4.8
CCOC(=O)c1c(NC(=O)Cn2nc(C(F)(F)F)cc2C)sc(C)c1C,-0.71,11.2,.
Cc1ccc(CCNC(=O)C23CN(Cc4ccccc4)CC2C(c2ccc([N+](=O)[O-])cc2)=NO3)cc1 (configuration not stated),-0.13,4.4,0.4
CCc1ccc2oc(-c3cccc(NC(=O)c4cccnc4)c3)nc2c1,-1.26,7.7,0.1
O=C(NC1CCCCC1)C(c1cccnc1)N(CCc1ccccc1)C(=O)Cc1cccs1 (configuration not stated),0.65,19.8,0.4
O=C(CSCc1ccc(Cl)cc1)Nc1ccc(S(=O)(=O)N2CCOCC2)cc1,-0.71,5.7,-6.1
O=C(Cn1c(-c2cscn2)nc2ccccc21)Nc1ccccc1F,-0.16,19.0,.
CCOC(=O)C1CCCN(C(=O)c2ccc3c(=O)n(CCOC)c(=S)[nH]c3c2)C1 (configuration not stated),-0.48,27.9*,.
O=C(C1CCC1)N1CCC(c2nc3c(nnn3Cc3c(F)cccc3Cl)c(=O)[nH]2)CC1,-0.37,40.9*,-0.7
O=C(COC(=O)CCc1nc2ccccc2s1)Nc1ccc(Cl)cn1,0.88,14.0,4.7
O=C(NCc1cccc(C(F)(F)F)c1)C1CC(c2c(Cl)cccc2Cl)=NO1 (configuration not stated),-1.16,9.4,1.3
SMILES,sdo1 growth,Measles CPE,Phagocytosis inh
Oc1ccc(/C=N/NC(=S)NCc2ccco2)cc1,-0.72,40.7*,.
O=C(NCc1ccccn1)c1cccc(NS(=O)(=O)c2cccc(F)c2)c1,1.3,13.9,.
CC(C)c1ccc(C(=O)CSc2n[nH]c(-c3ccncc3)n2)cc1,-3.01,16.1,1.3
COC(=O)c1ccc(Cn2nnc3ccccc3c2=O)o1,0.41,19.7,-3.0
O=C(NCc1cccnc1)c1cc(Sc2ccc(F)cc2F)nc2ccccc12,-1,4.5,-8.3
Cc1ccc(NC(=O)ON=C2CCCC2)cc1,-2.02,43.1*,-7.1
Cc1cc2c3nonc3ccc2n1-c1ccccc1,-1.25,6.2,.
O=C(CCC(=O)OCC(=O)c1ccc(Cl)cc1)NC1CCCCC1,-0.12,63.8*,.
CCOc1ccc(C(C)NC(=O)C2CCC2)cc1 (configuration not stated),0.68,13.7,-6.9
O=C(c1cc2ccccc2oc1=O)N(Cc1ccccc1)Cc1ccc2c(c1)OCO2,-1.43,5.1,.
Cc1c(NC(=O)C(C)OC(=O)c2ccc(Cl)nc2)c(=O)n(-c2ccccc2)n1C (configuration not stated),0.2,10.3,-5.7
O=C(O)CC1(CC(=O)Nc2ccc3ccccc3c2)CCCCC1,1.58,3.5,-0.7
Cc1ccc2nc(-c3ccccn3)cc(C(=O)NC3CCN(C)CC3)c2c1,1.47,67.3*,-0.8
O=C(CN1C(=O)/C(=C/c2cccc(Br)c2)SC1=S)N1CCCC1,-0.55,3.5,0.8
N#CCSCC(=O)Nc1ccc(F)cc1,0.85,53.7*,-2.8
CCN(CC)C(=O)C(=O)c1cccn1-c1ccccc1C#N,1.4,6.3,-2.3
COc1cc(/C=C/C(=O)OCC(=O)N2CC3(C)CC2CC(C)(C)C3)ccc1O (configuration not stated),-1.47,3.7,-3.6
CCCCc1nc(N2CCOCC2)c(C#N)c2c1CCCC2,-0.62,55.6*,-0.5
N#CC1=C(N)Nc2nc3ccccc3n2C1c1ccc(Cl)cc1 (configuration not stated),-0.27,3.1,1.5
